# Screening results from PubChem BioAssay.
# HCMV antiviral: qHTS Assay for inhibitors of the human cytomegalovirus (HCMV). HFF cells, HCMV-luciferase reporter, 72 h; stronger effect = lower value. activity change, negative = inhibition, % at 57.5 µM. 4.5% of 410,000 active; in the data active = activity change below about -60%; inconclusive = no clear call, values can overlap the other calls; inactive = above about -39%; also: % is scaled to controls: 0 for no effect and ±100 for the full control effect
#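 After 16 h attachment at 37C, HFF cells received test compound and HCMV-luciferase (1 PFU/cell); reporter luminescence read 72 h later, data normalized against buffer-only and known inhibitor Salinomycin.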
# Pf growth 48h: Primary qHTS for delayed death inhibitors of the malarial parasite plastid, 48 hour incubation. AID 504832, 2011. P. falciparum luciferase growth in erythrocytes, 48 h. 5.9% of 310,000 active. Potency, µM (highest dose often 28.7 µM), inactives show top-dose activity change, negative = inhibition, actives largely listed as inhibitors; also: potency is read from the fitted curve at half-maximal effect; % is scaled to controls: 0 for no effect and ±100 for the full control effect
#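 Parasite viability was followed by luminescence of a genomically integrated firefly luciferase. Cultures held 0.1% parasitemia at 2% hematocrit (final), incubated under 5% CO2 at 37 C.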
# Pf growth 96h: Primary qHTS for delayed death inhibitors of the malarial parasite plastid, 96 hour incubation; P. falciparum luciferase reporter growth, 96 h; Potency, µM (top dose mostly 28.7 µM), for the others: top-dose activity change, negative = inhibition, hits mostly inhibitors; 6.9% of 320,000 active; AID 504834, 2011; also: potency is read from the fitted curve at half-maximal effect; % is scaled to controls: 0 for no effect and ±100 for the full control effect
#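 Readout is luminescence from an integrated firefly luciferase in P. falciparum. Red cells, 2% hematocrit and 0.05% parasitemia final, were cultured with compound through two parasite generations (96 hours) at 37 C, 5% CO2.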
# Shiga toxin inh: A qHTS for Small Molecule Inhibitors of Shiga Toxin; 9.2% of 290,000 active; Vero cells, Shiga toxin protein synthesis inhibition reporter; inhibition, % at 38.7 µM; in the data active = inhibition mostly above about 28%, no sharp cut-off; inactive = mostly below about 43%; also: 0% is about no effect
# HCV inhibitor: qHTS Assay for Inhibitors of Hepatitis C Virus (HCV); Huh7.5.1 HCVcc-Cre infection, luciferase reporter, 44 h; Potency, µM (titrated, usually from 41.8 µM), inactives show at the highest dose activity change, negative = inhibition, hits mostly inhibitors; 3.4% of 340,000 active; also: potency is read from the fitted curve at half-maximal effect; % is scaled to controls: 0 for no effect and ±100 for the full control effect
#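 Luciferase read-out (15 sec integration) after a 15 min room-temperature substrate step quantifies HCVcc-Cre infection. Cells, 1,000 per well, had compound added 4 h post-plating, then virus at ~0.5 moi, and were cultured 44 h.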
# CHX counter: Cycloheximide Counterscreen for Small Molecule Inhibitors of Shiga Toxin | cell reporter, cycloheximide protein synthesis inhibition counterscreen | max response, % | 12% of 300,000 active | AID 2314, 2010; in the data active = max response mostly above about 13%, no sharp cut-off; inactive = mostly below about 14%; also: read at 38.3 µM for the half of the compounds with a filed dose; 0% is about no effect
# * = called active by the depositor; ? = inconclusive; / = not tested or not shown; ! = not confirmed by another sample. Shown are actives, neighbours in structure and some others; about 21% of the full set was active somewhere. Unless noted, calls follow the shape of the dose curve; as a rule, active = well fitted inhibition curve with a large enough effect; inconclusive = small, poorly fitted or top-dose-only effect, or another doubt; inactive = no such curve, though single readings can be large or run the other way.
SMILES,HCMV antiviral,Pf growth 48h,Pf growth 96h,Shiga toxin inh,HCV inhibitor,CHX counter
Oc1ccc(/C=C/c2nc(-c3ccccc3O)n(-c3ccccc3)n2)cc1,-8,?,53%,-34,?,0
O=C(Nc1nc2ccccc2s1)c1ccc(F)cc1,52,113%,36%,82*,?,32*
COc1cc(C2NC(=S)NC(C)=C2C(=O)Nc2ccc(C)cc2)ccc1O (stereo not drawn),-24,70%,-6%,71*,-21%,45*
CCc1c(C(=O)NNC(=S)Nc2ccc(S(=O)(=O)Nc3ncccn3)cc2)csc1C,-8,-2%,?,9,11%,-3
Cn1nnnc1SCc1ccc(C(=O)Nc2ccc(Br)cc2)cc1,-35,80%,-3%,57*,?,47*
O=C(CN1C2=NCCCN2c2ccccc21)c1ccc2c(c1)OCO2,-28,-19%,?,12,11µM*,-1
Cc1cc(C(=O)COC(=O)Cc2n[nH]c(=O)c3ccccc23)c(C)n1-c1ccc2c(c1)OCCO2,-77*,-13%,?,-10,-27%,12
Cc1ccc(Nc2c(-c3ccccc3O)nc3cnccn23)cc1,-38,5.9µM*,0%,-9,-11%,5
COc1ccc(C(=O)/C=C/C(=O)N(CC(=O)NCCC(C)C)Cc2cccs2)c(O)c1,-100*,?,6%,-5,11µM*,7
O=C(NCc1cccc(Cl)c1)c1ccc2c(c1)OCO2,11,17%,/,41,?,21*
CCOc1ccccc1NC(=O)c1cccc(S(=O)(=O)N(Cc2ccccc2)c2ccccc2OC)c1,-5,0%,2.6µM*,-10,?,-2
COc1ccc(-c2oc3cc(O)c(OC)c(O)c3c(=O)c2OC)cc1O,-62*,/,/,/,3%,/
CC(NC(=O)Nc1ccc(F)cc1)c1ccc2c(c1)OCO2 (stereo not drawn),-29,0%,15%,-2,-4%,15
COc1ccc(OC)c(N(CC(=O)N2CCC(C)CC2)S(=O)(=O)c2ccc(OC)c(OC)c2)c1,5,?,2.6µM*,18,17%,-1
Oc1ccc(NC(=S)Nc2ccc(F)cc2)cc1,-34,18%,97%,36,5%,9
CCc1cccc(NC(=O)C2CCN(S(=O)(=O)c3ccc4c(c3)CC(C)N4C(C)=O)CC2)c1 (stereo not drawn),-85*,?,5%,-2,?,-1
Cc1ccc(OCCSc2nc(-c3ccccc3C)nc3cc(=O)[nH]n23)cc1Cl,2,/,/,/,/,/
COc1ccc(OC)c(CCNc2nc3cnc(-c4ccccc4Oc4ccccc4)cc3n2C)c1,-15,/,/,/,/,/
O=C(CN1CCOCC1)N1CCCc2ccccc21,-19,12%,?,17,19%,6
CC1(C(=O)NS(=O)(=O)Cc2ccccc2)CCN1C(=O)Cc1cc(F)ccc1F (stereo not drawn),21,/,/,/,/,/
COc1ccc(N(CC(=O)Nc2ccc(C(N)=O)cc2)S(=O)(=O)c2ccc(C)c([N+](=O)[O-])c2)cc1,-19,-9%,245%,12,?,1
Cc1ccc2nc(CN3CCN(C(=O)Nc4cccc(C)c4C)CC3)oc2c1,-7,/,/,/,/,/
CSc1nc2ccc3nc(NC(=O)C4COc5ccccc5O4)sc3c2s1 (stereo not drawn),-78*,-17%,?,22,-26%,5
C=CCNC(=O)C1CCN(c2c([N+](=O)[O-])cc(C(F)(F)F)cc2[N+](=O)[O-])CC1,5,5.2µM*,9.3µM*,-16,-12%,-1
COCCNC(=O)C(c1ccccc1F)N(C(=O)C(=O)NC1CCCC1)C1CCCCC1 (stereo not drawn),-80*,-4%,12µM*,15,?,2
SMILES,HCMV antiviral,Pf growth 48h,Pf growth 96h,Shiga toxin inh,HCV inhibitor,CHX counter
CSc1nsc(SCC(=O)Nc2ccc(NC(C)=O)cc2)n1,9,91%,-18%,38,-5%,-4
CC(C)(C)Nc1nc2ccc([N+](=O)[O-])cc2o1,-9,30%,29%,35,-7%,19*
Cc1cccc(NC(=S)N(CCCN2CCCC2)Cc2cccn2Cc2ccc(Cl)cc2)c1,-60*,?,3%,-3,?,-3
O=C(Nc1ccccc1C(=O)NC(Cc1ccccc1)C(=O)O)c1ccco1 (stereo not drawn),-13,3%,16%,-3,10%,5
Cc1ccc2c(=O)cc(C(=O)N(Cc3ccc(N(C)C)cc3)C3CCS(=O)(=O)C3)oc2c1 (stereo not drawn),-21,/,/,/,/,/
Cc1ccc(-c2nn(-c3ccccc3)cc2/C=N/NC(=O)CSc2nnc(C)n2-c2ccccc2)cc1,39,?,-3%,54*,14µM*,36*
O=C(CSc1ncccc1C(=O)Oc1ccccc1Cl)Nc1ccccc1Cl,55,/,/,64*,/,20
CC(=O)Nc1ccc(OCC(O)CN2CCN(c3ccc(Cl)cc3)CC2)cc1 (stereo not drawn),-17,?,?,-10,9%,-2
O=C(NCCc1ccccc1)c1cc(Sc2cccc(Cl)c2)nc2ccccc12,-10,/,/,/,/,/
CC(=O)N(C)Cc1ccc(C(=O)CCl)cc1,-22,11%,-34%,42,?,26*
CC(=O)Nc1ccc(NC(=O)C(C)OC(=O)C2(c3ccc(F)cc3)CCCC2)cc1 (stereo not drawn),-29,?,?,-3,?,-7
CCCn1c(-c2ccc[nH]c2=O)nc2ccccc21,3,24%,?,-3,-5%,-1
COc1ccc(C)cc1Nc1n[n+](-c2ccccc2)c(-c2ccc(SC)cc2)s1,-26,?,?,52*,?,42*
CCOCc1c(C(=O)Nc2cc(OCC)c(N3CCOCC3)cc2OCC)oc2ccccc12,74,35%,?,13,4%,4
CCOc1ccccc1N(CC)C(=O)c1cc2c(=O)n(CC)c3ccccc3c2s1,-70*,/,/,/,/,/
CCOC(=O)c1c(-c2ccccc2)nc2ccc(C)cn12,24,219%,431%,123*,?,45*
O=C(CSCc1c(F)cccc1F)Nc1ccccc1,21,80%,?,116*,21%,54*
CCCCn1c(N)c(N(CCOC)C(=O)COC(=O)CCOc2ccc(C)cc2)c(=O)[nH]c1=O,-15,?,?,/,10%,/
O=C(CCCCn1c(=O)c2ccccc2n(Cc2ccc(Cl)cc2)c1=O)NCc1ccco1,42,12µM*,25%,-3,13µM*!,0
COc1ccc(/C=C/C(=O)OCC(=O)Nc2cc3oc4ccccc4c3cc2OC)cc1,-27,9%,18%,-5,/,-1
O=C(O)/C=C/C(=O)Nc1cc(F)ccc1F,?,-1%,-1%,-14,2%,-2
COC(=O)CCc1sc(Nc2ccc(OC)cc2)nc1-c1ccc(OC)cc1,18,/,/,/,/,/
C=CCn1nnnc1SCC(=O)Nc1ccc(OC)cc1,-3,39%,-37%,20,3%,24*
Cc1nc2ccccn2c1-c1ccnn1S(=O)(=O)c1ccc(F)cc1,-94*,?,?,-6,?,10
Cc1ccc2nc(NC(=O)C3=NN(c4ccccc4)C(=O)CC3)sc2c1,-39,31%,-21%,31,2%,8
COc1ccc([C@H]2CC(=O)C=C(c3ccc(OC(F)(F)F)cc3)C2)cc1,248,-1%,3%,/,-10%,/
Cc1cc(NCc2ccccn2)n2ncc(-c3ccccc3)c2n1,-66*,193%,-69%,70*,2.8µM*,44*
O=C(Nc1nc(-c2ccccc2)cs1)C1COc2ccccc2O1 (stereo not drawn),44,7%,55%,60,-11%,8
